From paper PMC10668032, “Altered binding affinity of SIX1-Q177R correlates with enhanced WNT5A and WNT pathway effector expression in Wilms tumor” come the findings set out here.

Whole data set: some 33,000 sequences, median “e-score” near -0.05, cut for the highest 2% near 0.38. Many of the other results were omitted from the sample, so the highest values are more common in it than they were.

The assay concerns the target T1, SIX1-Q177R homeodomain (human, UniProt Q15475 108-198, Q177R).
T1 sequence: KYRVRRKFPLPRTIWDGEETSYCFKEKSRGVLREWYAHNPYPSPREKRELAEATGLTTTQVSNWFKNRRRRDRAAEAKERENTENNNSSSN
Nature of the assay: universal protein binding microarray; Universal all-10-mer PBM (8x60K, AMADID 030236), 300 nM GST-tagged protein, Alexa Fluor 488 anti-GST; buffer, salt, pH and temperature not stated (as in Berger); high values mean tight binding. Conditions: protein: ivt; tags: N-terminal GST; dsDNA, one strand shown. The method in brief: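 GST-tagged homeodomains were made by in vitro transcription/translation and quantified by anti-GST western blot against a recombinant GST standard curve. They were applied in duplicate at 300 nM final concentration to universal 'all 10-mer' protein binding microarrays (8×60K format). Binding was quantified as 8-mer E-scores with the Universal PBM Analysis Suite.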
With GCACCCCA, the binding signal is 0.257 ± 0.053 E-score.

As to ACCCCGGA, the binding signal turned out to be 0.299 ± 0.00931 E-score. As for AGGGACAC, the binding signal came out at 0.402 ± 0.019 E-score. In the case of CACCCTCA it was 0.264 ± 0.0103 E-score. In the case of ACGACCCG it was 0.179 ± 0.0515 E-score; in that of CGGGATCC, 0.209 ± 0.0344 E-score; in that of AGGGTATC, 0.363 ± 0.0101 E-score. In the case of GCGTACGC it was 0.235 ± 0.0141 E-score; in that of CATAGCAC, 0.195 ± 0.00827 E-score; in that of ACTTGGTG, 0.2882 ± 0.00137 E-score.

On to CCAGCTGG, for which the binding signal turned out to be 0.263 ± 0.0674 E-score.

In the case of ACACCACG, the binding signal was found to be 0.4775 ± 0.00181 E-score.

Consider GTCGAAAC, for which the binding signal is 0.182 ± 0.0154 E-score. In the case of GCACCCTA it was 0.226 ± 0.0182 E-score; in that of ATGCCAAG, 0.162 ± 0.0414 E-score; in that of GGGTTAAA, 0.214 ± 0.0192 E-score. For the sequence AGGTGTAA, the binding signal amounted to 0.463 ± 0.021 E-score. In the case of GGCGTACA it was 0.283 ± 0.0225 E-score; in that of ATACCACG, 0.216 ± 0.0275 E-score. For CGGTATAC, the binding signal was 0.165 ± 0.00282 E-score.

On to GTGGGGTA, for which the binding signal is 0.278 ± 0.0225 E-score. In the case of GTGTTGGA it was 0.414 ± 0.0127 E-score. In the case of GGGTATGA it was 0.186 ± 0.0167 E-score. In the case of AAACCCCG it was 0.231 ± 0.0422 E-score; in that of ATCCGATC, 0.213 ± 0.0309 E-score; in that of GCAGCACC, 0.219 ± 0.0401 E-score. Regarding CCCCCAAC, the binding signal stood at 0.17 ± 0.0237 E-score. For CCAGTGTC, the binding signal was 0.431 ± 0.00754 E-score. In the case of ACTATCGA, the binding signal amounted to 0.156 ± 0.0186 E-score.

For the sequence CCCACCAC, the binding signal was 0.158 ± 0.0233 E-score. With CCGGGTCA, the binding signal is 0.285 ± 0.0196 E-score. In the case of ACTTGCAC it was 0.175 ± 0.00796 E-score.

Consider CTAGTGTC, for which the binding signal is 0.4067 ± 0.00058 E-score. For the sequence CACTGGAA, the binding signal is 0.152 ± 0.024 E-score. In the case of ACTCCTCC it was 0.213 ± 0.0626 E-score; in that of GGGTCAGA, 0.196 ± 0.0143 E-score.

As to GGGTAACA, the binding signal was found to be 0.281 ± 0.0312 E-score. As to GGTGCACC, the binding signal turned out to be 0.353 ± 0.00627 E-score. In the case of CACCTGGG it was 0.2794 ± 0.00115 E-score; in that of GGGTTGTA, 0.169 ± 0.0161 E-score. In the case of CATGTGTC it was 0.19 ± 0.0338 E-score; in that of CCGACCAG, 0.161 ± 0.0337 E-score; in that of CACACCTA, 0.333 ± 0.00896 E-score. In the case of ACGCCTCA it was 0.165 ± 0.0291 E-score; in that of ACACCGCA, 0.4797 ± 0.00463 E-score. Turning to TATGGACA, the binding signal was 0.167 ± 0.0099 E-score. For the sequence ACACGACT, the binding signal worked out at 0.411 ± 0.00971 E-score. Take AAAGTGTA: the binding signal was 0.36 ± 0.0454 E-score. On to ACCACTGG, for which the binding signal came out at 0.153 ± 0.00392 E-score. In the case of CAGGGTAA it was 0.21 ± 0.00942 E-score. In the case of AGTGTAAG it was 0.415 ± 0.026 E-score; in that of ACGTGTAC, 0.387 ± 0.0177 E-score; in that of GGAGTAAC, 0.157 ± 0.0575 E-score. CCCGTGAC: the binding signal is 0.155 ± 0.00256 E-score. In the case of GAACACCA it was 0.4685 ± 0.000778 E-score. Turning to CCCCTCAG, the binding signal came out at 0.251 ± 0.0116 E-score. In the case of TCTTGACA it was 0.167 ± 0.0124 E-score; in that of GGCGATAC, 0.174 ± 0.0165 E-score; in that of AGGAGTAT, 0.168 ± 0.0487 E-score. Take GATCAACA: the binding signal came to 0.206 ± 0.00474 E-score. GTGTGGTA: the binding signal was 0.265 ± 0.00181 E-score. ACACCCCG: the binding signal turned out to be 0.466 ± 0.00875 E-score. In the case of ACCCCTTA it was 0.228 ± 0.014 E-score; in that of ACACCCTC, 0.4743 ± 0.00338 E-score. As to CACTATAG, the binding signal is 0.192 ± 0.0146 E-score. Consider GCGGATAA, for which the binding signal was 0.162 ± 0.0348 E-score. Consider CACCTGTA, for which the binding signal amounted to 0.232 ± 0.0126 E-score. In the case of GGGATGTA it was 0.159 ± 0.0364 E-score; in that of CGCGATAC, 0.254 ± 0.0107 E-score. In the case of GCACCACC it was 0.261 ± 0.00493 E-score; in that of GCTGGGTA, 0.227 ± 0.00462 E-score; in that of AGGGTGTG, 0.4 ± 0.015 E-score. In the case of CTTTACAC it was 0.431 ± 0.0203 E-score; in that of GTTCTACA, 0.239 ± 0.00598 E-score; in that of ACCACACG, 0.297 ± 0.00738 E-score.

As for CACGAGAC, the binding signal came to 0.154 ± 0.0312 E-score. In the case of AATTTACA it was 0.182 ± 0.0161 E-score; in that of ACTGGGTG, 0.319 ± 0.0299 E-score; in that of ACACCCGG, 0.4824 ± 0.0027 E-score. In the case of GGGAGTCA it was 0.221 ± 0.0066 E-score; in that of CTCAACAC, 0.393 ± 0.0141 E-score; in that of GGGGACAC, 0.41 ± 0.0266 E-score. Take CGTGTTAG: the binding signal amounted to 0.38 ± 0.00955 E-score.

As to CACCCAAC, the binding signal stood at 0.301 ± 0.0371 E-score. In the case of GACACAGC, the binding signal was 0.17 ± 0.0393 E-score. For AACACCGA, the binding signal came to 0.4686 ± 0.00331 E-score.
